Screening results deposited in PubChem by National Center for Advancing Translational Sciences (NCATS).
Nrf2 activator: qHTS of Nrf2 Activators. AID 624171, 2012. Potency, µM (doses to about 46.1 µM), without a hit: at the top dose activation, hits mostly activators. AREc32 ARE-luciferase reporter (MCF7-derived line), luminescence, 24 h. actives 0.31% (n = 410,000); further: potency means the concentration at half of the fitted maximal effect; % of control where 0% means no effect; nearly all actives have a fitted effect of over 65% in size
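Steps: seed AREc32_Fluc cells (1000/well, 5% FBS OPTI-MEM); incubate overnight at 37 deg C; add 23 nL compound; incubate 24 hr; add Steady-Glo; hold 30 min RT; read luminescence.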
A549 tox: Nrf2 qHTS screen for inhibitors: counterscreen for cytotoxicity | A549 ARE-Fluc cells, CellTiter-Fluor viability, 18-24 h | Potency, µM (top dose mostly 46 µM), for inactives: at the top dose activity change, negative = cytotoxicity, usual class: inhibitors | actives 0.16% (n = 390,000) | AID 504648, 2011; further: potency means the concentration at half of the fitted maximal effect; on the % scale 0 is the no-effect control and ±100 the full control effect
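Cytotoxicity counterscreen: CellTiter-Fluor fluorescence was measured in A549 ARE_Fluc cells after 18-24 h of compound exposure in a concentration series. The subsequent BugLite luminescent read reports ARE-luciferase activity.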
ClpP mod: qHTS Assay for Activators of ClpP. ATP-dependent Clp protease proteolytic subunit (Bacillus subtilis (strain 168)), P80244. purified B. subtilis ClpP, FRET peptide cleavage, 20 min. Potency, µM (doses to about 57.5 µM), for the others: top-dose activity change, negative = active. actives 1.9% (n = 340,000). AID 651965, 2013; active means well fitted falling curve with a large enough effect; inconclusive means small, poorly fitted or top-dose-only effect; inactive means no such curve, though single readings can be large or run the other way; further: potency means the concentration at half of the fitted maximal effect; the source files actives as falling curves though it sought activators and does not explain the sign; nearly all actives have a fitted effect of over 65% in size
Target sequence (P80244 whole entry, looked up): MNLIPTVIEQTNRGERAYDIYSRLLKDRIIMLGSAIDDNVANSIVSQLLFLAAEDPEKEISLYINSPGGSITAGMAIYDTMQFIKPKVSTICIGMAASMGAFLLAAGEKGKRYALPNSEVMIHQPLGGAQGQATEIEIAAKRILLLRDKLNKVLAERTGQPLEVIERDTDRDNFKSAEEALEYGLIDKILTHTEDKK
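ClpP 10 microg/mL final, pH 8 Tris/KCl buffer with BSA, glycerol, Tween-20; compound pinned in; FRET-FV substrate; RT 20 min; Ex320/Em430; ΔFRET vs ADEP 5.8 microM, DMSO, no enzyme.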
miR-21 act: qHTS Assay for Modulators of miRNAs and/orActivators of miR-21; HeLa miR-21 FLuc reporter, luciferase, 48 h; AID 2288, 2010; 340,000 tested, under 10 active; Potency, µM (doses to about 38.3 µM), inactives show top-dose activity change, positive = activation, hits mostly activators;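 further: % of control where 0% means no effect; miR-21 action dims this reporter so a rising signal means less miR-21 action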
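HeLa cells endogenously expressing miR-21, stably carrying CMV-driven firefly luciferase with a downstream miR-21 binding site, 2000 cells/well. Titrations up to approximately 40 uM, 48 hours; luciferase luminescence read.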
IL2 activator: qHTS of IL-2 Activators. IL-2 activation reporter assay, cell-based qHTS; stimulated with anti-CD3/CD4/CD28 beads; in transgenic mouse T cells. activation, % (series mostly up to about 46 µM). actives 0.065% (n = 360,000). AID 652025, 2013; in the data active means activation above about 50%; inconclusive means mostly about 30% to 49%; further: 0% is about no effect
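Readout: EGFP and DsRed signals by fluorescent plate cytometry. Unstimulated transgenic mouse T cells received compound 60 min before antibody-bead stimulation, then incubated 18 h at 37 degrees C.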
Nrf2 inh: Nrf2 qHTS screen for inhibitors | A549 ARE-Fluc reporter, luciferase luminescence, 18-24 h | Potency, µM (doses to about 46 µM), inactives show top-dose activity change, negative = inhibition, usual class: inhibitors | actives 2.1% (n = 360,000); further: potency means the concentration at half of the fitted maximal effect; on the % scale 0 is the no-effect control and ±100 the full control effect; nearly all actives have a fitted effect of over 60% in size
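A549 ARE_Fluc cells, 5000/well, 5% FBS OPTI-MEM; compounds in dose-response, 18-24 h at 37 °C/5% CO2; CellTiter-Fluor viability read (Ex 405/Em 525), then BugLite luciferase luminescence = Nrf2 activity.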
* hit, by the source's call; ? = inconclusive; / = no result given; [ ] = dose if it differs, or a comment. In the library only some 3.7% were active in any assay of this set; here they are far more common. Unless noted, the call rests on the fitted dose curve; in most records, active means well fitted curve in the direction sought with a large enough effect; inconclusive means small, poorly fitted or top-dose-only effect, or another doubt; inactive means no such curve, though single readings can be large; an effect the other way counts as inactive or inconclusive.

SMILES | Nrf2 activator | A549 tox | ClpP mod | miR-21 act | IL2 activator | Nrf2 inh
COc1cccc(-c2sc3ccc(OC)cc3c2C#CC2(O)CCCCC2)c1 | 8% | 12% | 4% | / | 0 | 12%
Cc1cccc2nc(CNC(=O)C3CCC(=O)N(Cc4ccccc4F)C3)cn12 (stereo unspecified) | 0% | -6% | ? | -4% | -2 | 8%
CCCC(=O)Nc1ccc(-c2nc3cc(C)ccc3o2)cc1 | 7% | -6% | 40µM* | -21% | 2 | ?
COc1cccc(C=C2SC(=S)NC2=O)c1 | 3% | ? | 2% | / | -6 | 1%
COCCNc1ccc(-c2nc(-c3ccncc3)no2)cc1[N+](=O)[O-] | 9% | 5% | 0% | -4% | / | -19%
CCCNC(=O)c1cc(S(=O)(=O)N2CCc3ccccc32)cn1C | 0% | -12% | 0% | 17% | -4 | 12µM*
CCCCOc1ccccc1C1C(C(=O)OC)=CN(CC)C=C1C(=O)OC | 3% | 24% | 14µM* | -2% | 0 | -26%
COc1ccccc1NS(=O)(=O)c1ccc2c(c1)CCC(=O)N2 | / | 9% | / | / | / | 3%
COc1ccc(C2Nc3ccccc3C(=O)N2Cc2ccccn2)cc1COc1ccc(NC(C)=O)cc1 (stereo unspecified) | / | -11% | / | / | / | ?
CC(=C/c1ccccc1)/C=N/NC(=O)c1cnccn1 | 0% | -6% | 1% | -43% | -1 | 12%
Nc1cc2c3c(cccc3c1)C(=O)N(CCN1CCCC1)C2=O | 3% | ? | / | ? | 0 | 13µM*
COc1cc(OC)c(NC(=O)CSc2cc(=O)n(C)c3ccc(Cl)cc23)cc1Cl | 0% | -6% | -2% | 6% | / | 10%
O=S(=O)(c1ccc(Oc2ccc3c(c2)OCO3)c(S(=O)(=O)N2CCOCC2)c1)N1CCOCC1 | / | -1% | 0% | / | / | -10%
COc1cc(F)c(S(=O)(=O)N2CCN(S(=O)(=O)c3cccc(N)c3)CC2)c(F)c1 | / | 2% | / | / | / | 0%
O=C(CN1C(=O)c2cccc3cccc(c23)C1=O)N1CCCCCC1 | 0% | 7% | 28µM* | -1% | -2 | -4%
Cc1ccc(S(=O)(=O)Nc2ccc3c(c2)OCCO3)cc1 | 2% | 10% | -2% | -3% | 1 | -3%
COc1ccc(-c2cc(C)no2)cc1S(=O)(=O)Nc1cccc(C)c1 | 0% | -23% | 0% | 17% | 1 | 23µM*
COc1ccc(-n2nc3c(N4CCCC(C(=O)NCc5ccccc5C)C4)nnc(C)c3c2C)cc1 (stereo unspecified) | -3% | 18µM* | 28µM* | 25% | / | 21µM*
Cc1cc(C)cc(OCC(=O)N/N=C/c2ccc([N+](=O)[O-])o2)c1 | 4% | ? | 54% | 26% | -4 | 21µM*
CCOc1ccccc1CN1CCC(Oc2ccc(C(=O)NCc3ccccn3)cc2)CC1 | 0% | -9% | -2% | 1% | -3 | ?
Clc1ccc(CCNc2ncnc3c2c(-c2ccccc2)cn3-c2ccccc2)cc1 | 6% | -2% | 20µM* | 7% | / | /
O=C(c1ccccc1)c1ccc(C(=O)N2CCCC(C(F)(F)F)C2)cc1 (stereo unspecified) | 0% | -3% | -7% | / | -2 | -3%
Cc1cc([N+](=O)[O-])ccc1NC(=O)CN1C2CCC1CC(NC(=O)NC13CC4CC(CC(C4)C1)C3)C2 (stereo unspecified) | 0% | -18% | / | 5% | -4 | 16µM*
COc1ccc(CCn2c(=S)[nH]c(=O)c3nccnc32)cc1OC | / | ? | 0% | / | / | 18µM*
CCCCCCCCCCn1ccc(=N)cc1 | 2% | -28% | 0% | ? | -1 | 15µM*
SMILES | Nrf2 activator | A549 tox | ClpP mod | miR-21 act | IL2 activator | Nrf2 inh
O=C(c1ccc(Cl)cc1)N1CCN(c2ccnc3cc(Cl)ccc23)CC1 | 3% | ? | / | 15% | -4 | 21µM*
O=C(N/N=C/c1ccc(OC(F)F)cc1OC(F)F)c1ccc(Br)cc1 | 3% | 1% | 0% | -9% | 1 | 16%
CCN(CC)C(=O)c1sc2c(c1C)c(=O)n(Cc1ccccc1)c(=O)n2Cc1ccccc1C | 6% | -20% | -3% | 13% | / | /
O=C(CSc1nc(-c2ccco2)cc(C(F)(F)F)n1)Nc1ccc(C(=O)N2CCCCC2)cc1 | 0% | -16% | -2% | 5% | 0 | 23µM*
Cc1ccc(-c2cc(C(=O)N3CC(C)CC(C)C3)c3ccccc3n2)o1 (stereo unspecified) | 6% | -18% | / | -10% | 0 | -20%
O=C(NCCC1=CCCCC1)c1coc(=O)c(Br)c1 | 13µM* | -28% | 4% | 14% | -5 | ?
COc1ccc(NC(=O)Nc2ccc(Cc3ccncc3)cc2)c(OC)c1 | 0% | -6% | -19% | 23% | 1 | 16µM*
CN(CC(=O)Nc1cccc(F)c1)C(=O)CCN1C(=O)C2CC=CCC2C1=O (stereo unspecified) | -1% | 0% | -2% | / | -1 | -8%
CCOc1cc(S(=O)(=O)N(CC)CC)c(OCC)cc1-n1cnnn1 | 0% | 1% | 16µM* | -7% | 1 | -22%
COc1ccc(NC(=O)C2CCCN(S(=O)(=O)c3ccc(Br)s3)C2)cc1 (stereo unspecified) | 5% | -9% | -5% | 1% | / | ?
Cc1cc(C)nc(Sc2ncnc3sc4c(c23)CCC4)n1 | 13% | 1% | 13µM* | 0% | -2 | -5%
CCOC(=O)C1CCN(c2nc(-c3ccccc3)nc3c2oc2ccccc23)CC1 | 2% | -16% | 32µM* | 5% | 0 | -19%
Cc1ccc(-c2cn3c(=O)cc(C)[nH]c3n2)cc1 | 0% | -15% | ? | -15% | -2 | 5.8µM*
Cc1ccccc1NC(=O)C1CCN(S(=O)(=O)c2c(C)noc2/C=C/c2ccco2)CC1 | 1% | -3% | -7% | -1% | / | -8%
Cc1ccc(NC(=O)Cc2cc(C(=O)O)c3ccccc3n2)c(C)c1 | 4% | ? | -7% | 29% | -1 | 5.8µM*
COCCNc1nc(Oc2ccc(NC(C)=O)cc2)c2sc(-c3ccccc3)cc2n1 | -1%[9.22 µM] | / | 32µM* | / | -1 | /
Cc1ccccc1OCCn1cc(/C(N)=N/O)c2ccccc21 | 3% | -23% | 0% | 25% | -2 | 23µM*
CCOc1ccc(N2CC(C(=O)Nc3ncccc3C)CC2=O)cc1 (stereo unspecified) | -1% | 2% | 18µM* | 0% | -2 | 7%
